Consider seven compounds from PubChem BioAssay (Tox21).

Values joined by “and” are separate entries in the source; they are usually repeats but may differ in a detail not shown here. Equal values may be shown once. Results filed as inconclusive are left out. More than one record can exist for a structure, and the calls need not agree. Active and inactive are the calls of the source. Unless noted, calls come from the whole dose curve; as a rule, active = well fitted curve in the direction sought with a large enough effect in the repeat runs; inconclusive = weak or mixed curves; inactive = no such curve, though single readings can be large; an effect the other way counts as inactive or inconclusive.

A short description of assay [1]: qHTS assay to identify small molecule that activate the aryl hydrocarbon receptor (AhR) signaling pathway - cell viability counter screen (AID 743086). Note: nearly all actives have a fitted effect of over 45% in size. Note: potency is the fitted concentration of half-maximal effect. The method in brief: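 HepG2-AhR-luc (HG2L7.5c1) cells, 4000/well, treated 24 h at 37 C with compound; viability measured as CellTiter-Fluor fluorescence after 30 min in the same wells as the luciferase read.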
In general terms: qHTS replaces the single test concentration by a dilution series.

Assay [2] is described as follows: qHTS assay for small molecule agonists of the antioxidant response element (ARE) signaling pathway - cell viability counter screen (AID 743203; calls by dose curve; note: nearly all actives have a fitted effect of over 55% in size; note: potency is the fitted concentration of half-maximal effect). Summed up:
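Parallel cytotoxicity read-out for the ARE-bla screen: HepG2 reporter cells, 16 hrs with compounds, then CellTiter-Glo luminescence.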

The nature of assay [3]: qHTS assay for small molecule activators of the heat shock response signaling pathway - cell viability counter screen (AID 743209). Note: nearly all actives have a fitted effect of over 50% in size. Note: potency is the fitted concentration of half-maximal effect. The method in brief: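 To flag cytotoxic compounds, HSE-bla HeLa cells plated at 1500 cells/well were dosed for 5 h at 37 C, followed by the reporter FRET read and then CellTiter-Glo, with luminescence recorded 30 min after reagent addition.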

The nature of assay [4]: qHTS assay for small molecule activators of the heat shock response signaling pathway (AID 743210; active = well fitted activation curve with a large enough effect in the signal ratio in the repeat runs, with a control signal flat, not every such curve was filed as active; the % refers to the signal ratio;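 note: HeLa cells with beta-lactamase reporter driven by heat shock elements; series mostly up to about 63 µM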). Summed up:
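Beta-lactamase reporter read-out: FRET substrate fluorescence after 2.5 h at RT, following 5 h compound treatment at 37 C of HeLa cells carrying HSE-driven bla reporter; quantitative HTS format.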

Assay [5] is described as follows: qHTS assay to identify small molecule agonists of the peroxisome proliferator-activated receptor delta (PPARd) signaling pathway - cell viability counter screen (AID 743211). Note: nearly all actives have a fitted effect of over 55% in size. Note: potency is the fitted concentration of half-maximal effect. The method in brief: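 Read-out: CellTiter-Glo luminescence, 30 min RT, measured in the same wells as the beta-lactamase reporter. Cells: GeneBLAzer PPAR delta UAS-bla HEK293H, 3000 cells/well, compound exposure 17 h at 37C.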

Assay [6] in a line: qHTS assay to identify small molecule antagonists of the peroxisome proliferator-activated receptor delta (PPARd) signaling pathway - cell viability counter screen (AID 743213). Note: nearly all actives have a fitted effect of over 50% in size. Note: potency is the fitted concentration of half-maximal effect. The method in brief:
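In this counter screen, HEK293H cells carrying a UAS-beta-lactamase reporter are co-treated with test compounds and 300 nM L165041 (final) for 17 h at 37 C; cell viability is quantified by CellTiter-Glo luminescence.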

Assay [7] is described as follows: qHTS assay to identify small molecule agonists of the farnesoid-X-receptor (FXR) signaling pathway - cell viability counter screen (AID 743218). Note: nearly all actives have a fitted effect of over 45% in size. Note: potency is the fitted concentration of half-maximal effect. Summed up:
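Same-well cytotoxicity check on FXR-UAS-bla HEK 293T cells: 5 h attachment, 16 h compound at 37 C, CellTiter-Glo luminescence read at room temperature after 30 min.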

A short description of assay [8]: qHTS assay to identify small molecule antagonists of the farnesoid-X-receptor (FXR) signaling pathway - cell viability counter screen (AID 743221; active = well fitted cell-killing curve with a large enough effect in the repeat runs, not every such curve was filed as active; note: nearly all actives have a fitted effect of over 50% in size; note: potency is the fitted concentration of half-maximal effect). Summed up: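 HEK 293T FXR-bla cells, 5 h pre-incubation; compound + CDCA 50 uM final, 16 h, 37 C; beta-lactamase FRET read first, then CellTiter-Glo luminescence, 30 min RT.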
The target in assay [9] is Vitamin D3 receptor (Homo sapiens) (UniProt P11473). Briefly: qHTS assay to identify small molecule antagonists of the vitamin D receptor (VDR) signaling pathway (AID 743223; active = well fitted inhibition curve with a large enough effect in the signal ratio in the repeat runs, not every such curve was filed as active; the % refers to the signal ratio). Summed up:
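Beta-lactamase reporter read-out: FRET substrate fluorescence after 2 h at room temperature, following 16 h exposure of VDR-bla cells to test compound plus 3 nM (final) 1alpha,25-dihydroxyvitamin D3 agonist at 37C.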

Assay [10] can be described thus: qHTS assay to identify small molecule antagonists of the vitamin D receptor (VDR) signaling pathway - cell viability counter screen (AID 743225). Note: nearly all actives have a fitted effect of over 50% in size. The method in brief:
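Viability counter screen run in the same wells as the beta-lactamase reporter assay: HEK 293T VDR-UAS-bla cells, 16 h compound exposure at 37C with 3 nM (final) 1-alpha,25-dihydroxyvitamin D3. CellTiter-Glo luminescence, 30 min, room temperature.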

Assay [11] can be described thus: qHTS assay to identify small molecule antagonists of the peroxisome proliferator-activated receptor gamma (PPARg) signaling pathway - cell viability counter screen (AID 743194). Note: nearly all actives have a fitted effect of over 55% in size. Note: potency is the fitted concentration of half-maximal effect. The method in brief:
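Cytotoxicity counter screen in PPARg-bla HEK293H cells, same wells as reporter assay. Compounds plus 50 nM rosiglitazone (final) for 17 h at 37 C, then viability read by CellTiter-Glo luminescence.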

A short description of assay [12]: qHTS assay for small molecule agonists of the antioxidant response element (ARE) signaling pathway (AID 743202; active = well fitted activation curve with a large enough effect in the signal ratio in the repeat runs, not every such curve was filed as active; the % refers to the signal ratio). Summed up: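 HepG2 ARE-bla reporter line, 2,000 cells/well; 5 h preincubation 37 C/5% CO2; compound (DMSO) 16 h 37 C; B/G FRET substrate 2 h RT; fluorescence intensity.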
For assay [13], the target named is Bile acid receptor (Homo sapiens) (UniProt Q96RI1). Briefly: qHTS assay to identify small molecule agonists of the farnesoid-X-receptor (FXR) signaling pathway (AID 743220; active = well fitted activation curve with a large enough effect in the signal ratio in the repeat runs, not every such curve was filed as active; the % refers to the signal ratio). Summed up: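 FXR-UAS-bla HEK 293T cells carrying a UAS-driven beta-lactamase reporter were plated for 5 h at 37C/5% CO2, then exposed to DMSO-dissolved Tox21 10K compounds for 16 h at 37C. A LiveBLAzer B/G FRET substrate was loaded for 2 h at room temperature before fluorescence reading.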

The nature of assay [14]: qHTS assay to identify small molecule agonists of the vitamin D receptor (VDR) signaling pathway - cell viability counter screen (AID 743224). Note: nearly all actives have a fitted effect of over 50% in size. Note: potency is the fitted concentration of half-maximal effect. The method in brief:
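Counter screen for cytotoxicity: VDR-bla cells at 2,000 cells/well, 16 h compound exposure, then CellTiter-Glo luminescence after the beta-lactamase measurement.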

The target in assay [15] is Peroxisome proliferator-activated receptor delta (Homo sapiens) (UniProt Q03181). The experiment in a line: qHTS assay to identify small molecule agonists of the peroxisome proliferator-activated receptor delta (PPARd) signaling pathway (AID 743212; calls by dose curve). The method in brief: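 Read-out: beta-lactamase FRET fluorescence after 2 h room-temperature incubation with LiveBLAzer B/G substrate. Cells were HEK293H carrying a UAS-bla reporter for PPARd, treated at 37 C with DMSO-dissolved compounds.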

In assay [16] the target is Bile acid receptor (Homo sapiens) (UniProt Q96RI1). Briefly: qHTS assay to identify small molecule antagonists of the farnesoid-X-receptor (FXR) signaling pathway (AID 743217; active = well fitted inhibition curve with a large enough effect in the signal ratio in the repeat runs, not every such curve was filed as active; the % refers to the signal ratio; note: potency is the fitted concentration of half-maximal effect). The method in brief: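 Quantitative HTS, beta-lactamase reporter format: FXR-UAS-bla HEK 293T cells co-treated 16 h at 37 °C with compounds and 50 uM final chenodeoxycholic acid, then read by B/G FRET fluorescence.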

Assay [17] deals with Peroxisome proliferator-activated receptor delta (Homo sapiens) (UniProt Q03181). Briefly: qHTS assay to identify small molecule antagonists of the peroxisome proliferator-activated receptor delta (PPARd) signaling pathway (AID 743215; active = well fitted inhibition curve with a large enough effect in the signal ratio in the repeat runs, not every such curve was filed as active; the % refers to the signal ratio;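 note: cells stimulated with agonist L165041 at 300 nM final during compound exposure; series mostly up to about 62 µM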). The method in brief:
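Screen format: qHTS, antagonist mode. HEK293H PPARd-bla cells received compound and 300 nM L165041 (final), 17 h, 37 C. Beta-lactamase detected via FRET substrate fluorescence, 2 h, room temperature.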

In assay [18] the target is Peroxisome proliferator-activated receptor gamma (Homo sapiens) (UniProt P37231). Briefly: qHTS assay to identify small molecule antagonists of the peroxisome proliferator-activated receptor gamma (PPARg) signaling pathway (AID 743191; calls by dose curve; note: potency is the fitted concentration of half-maximal effect; nearly all actives have a fitted effect of over 30% in size). The method in brief: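 GeneBLAzer PPARg UAS-bla HEK293H cells, 5 h post-plating, exposed to compounds 17 h at 37C. LiveBLAzer B/G FRET substrate added for 1 h at room temperature; beta-lactamase reporter read by fluorescence intensity.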

Assay [19] has as its target Vitamin D3 receptor (Homo sapiens) (UniProt P11473). The experiment in a line: qHTS assay to identify small molecule agonists of the vitamin D receptor (VDR) signaling pathway (AID 743222; calls by dose curve). The method in brief:
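Using LiveBLAzer B/G FRET detection, agonism was scored in VDR-bla cells exposed overnight (16 h, 37C) to DMSO-dissolved compounds; substrate incubation was 2 h at room temperature.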

Sequence of Bile acid receptor (Homo sapiens) (Q96RI1 whole entry, looked up): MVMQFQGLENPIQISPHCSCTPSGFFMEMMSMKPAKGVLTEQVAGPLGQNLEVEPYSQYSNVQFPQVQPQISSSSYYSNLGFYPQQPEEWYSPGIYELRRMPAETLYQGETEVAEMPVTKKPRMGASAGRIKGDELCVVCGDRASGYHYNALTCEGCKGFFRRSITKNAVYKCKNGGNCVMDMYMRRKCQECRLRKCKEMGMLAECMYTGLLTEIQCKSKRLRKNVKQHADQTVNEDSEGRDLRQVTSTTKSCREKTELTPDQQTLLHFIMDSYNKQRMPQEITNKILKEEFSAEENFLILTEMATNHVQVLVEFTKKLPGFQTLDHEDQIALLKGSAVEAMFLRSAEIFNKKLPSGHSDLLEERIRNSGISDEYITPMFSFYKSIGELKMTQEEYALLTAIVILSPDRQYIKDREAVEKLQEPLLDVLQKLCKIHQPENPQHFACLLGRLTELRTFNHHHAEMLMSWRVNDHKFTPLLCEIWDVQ
Sequence of Vitamin D3 receptor (Homo sapiens) (P11473 whole entry, looked up): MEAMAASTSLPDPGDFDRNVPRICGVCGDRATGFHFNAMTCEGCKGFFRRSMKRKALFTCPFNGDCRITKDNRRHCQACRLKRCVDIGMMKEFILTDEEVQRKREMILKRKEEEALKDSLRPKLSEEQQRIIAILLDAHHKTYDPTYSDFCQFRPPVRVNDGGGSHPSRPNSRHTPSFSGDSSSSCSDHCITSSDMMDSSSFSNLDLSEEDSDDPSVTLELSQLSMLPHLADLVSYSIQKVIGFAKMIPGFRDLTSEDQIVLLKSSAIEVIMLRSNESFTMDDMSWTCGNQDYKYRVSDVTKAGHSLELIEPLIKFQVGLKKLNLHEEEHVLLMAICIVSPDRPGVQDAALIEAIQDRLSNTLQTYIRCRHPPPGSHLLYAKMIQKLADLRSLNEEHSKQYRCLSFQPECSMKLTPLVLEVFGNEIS
Sequence of Peroxisome proliferator-activated receptor delta (Homo sapiens) (Q03181 whole entry, looked up): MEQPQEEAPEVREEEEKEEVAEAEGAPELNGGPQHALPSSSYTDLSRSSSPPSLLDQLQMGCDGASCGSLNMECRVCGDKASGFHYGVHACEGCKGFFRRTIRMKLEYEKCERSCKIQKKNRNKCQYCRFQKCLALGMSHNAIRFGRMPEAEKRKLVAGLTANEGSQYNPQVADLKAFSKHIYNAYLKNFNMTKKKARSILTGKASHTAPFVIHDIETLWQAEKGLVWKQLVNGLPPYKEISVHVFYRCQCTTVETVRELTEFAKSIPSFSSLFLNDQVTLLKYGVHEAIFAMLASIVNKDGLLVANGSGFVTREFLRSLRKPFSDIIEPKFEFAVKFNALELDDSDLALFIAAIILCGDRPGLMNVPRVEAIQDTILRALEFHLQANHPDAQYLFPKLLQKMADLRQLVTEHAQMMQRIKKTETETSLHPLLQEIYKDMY
Sequence of Peroxisome proliferator-activated receptor gamma (Homo sapiens) (P37231 whole entry, looked up): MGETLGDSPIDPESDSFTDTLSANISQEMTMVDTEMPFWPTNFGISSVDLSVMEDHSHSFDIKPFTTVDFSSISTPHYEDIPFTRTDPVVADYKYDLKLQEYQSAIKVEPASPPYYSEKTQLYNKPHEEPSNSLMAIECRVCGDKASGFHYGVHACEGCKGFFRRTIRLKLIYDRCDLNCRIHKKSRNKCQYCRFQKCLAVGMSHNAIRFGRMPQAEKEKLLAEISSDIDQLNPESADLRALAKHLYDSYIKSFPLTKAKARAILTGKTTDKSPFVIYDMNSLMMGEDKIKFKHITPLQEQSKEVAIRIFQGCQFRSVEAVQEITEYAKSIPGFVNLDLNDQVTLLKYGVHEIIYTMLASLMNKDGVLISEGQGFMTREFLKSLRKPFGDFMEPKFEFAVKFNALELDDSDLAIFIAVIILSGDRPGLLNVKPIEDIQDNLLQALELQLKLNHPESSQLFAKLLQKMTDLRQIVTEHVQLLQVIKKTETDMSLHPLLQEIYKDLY

Turning to `Cc1ccc(C(=O)c2cc(O)c(O)c([N+](=O)[O-])c2)cc1`, the Potency result in [1], in assay [3], in [4], in assay [5], in [6] and in [7] was “inactive” in each case. The Potency entry in [8] and in assay [10] was “inactive” in each case. In assay [2], the Potency is 9.69 µM (active). Further, the call in assay [9] was inactive.
With `O=C(Nc1ccc([N+](=O)[O-])cc1Cl)c1cc(Cl)ccc1O`, the Potency result in assay [1] and in assay [12] was “inactive” each time. The Potency in assay [11] was 123 nM (active) and 461 nM (active); in assay [3], 309 nM (active); in assay [5], 219 nM (active) and 259 nM (active); in assay [6] it was 1.64 µM (active); in [7], 1.38 µM (active) and 1.16 µM (active); in assay [8] it was 3.26 µM (active). Besides, the Potency in assay [14] is 549 nM (active) and 651 nM (active). The compound was classed as inactive in assay [13].
Take `COC(=O)C1=C(C)NC(C)=C(C(=O)OCCN(C)Cc2ccccc2)C1c1cccc([N+](=O)[O-])c1` (configuration not stated): the Potency in assay [11] is 24.4 µM (active) and 33.5 µM (active); in [2], 24.2 µM (active) and 26.6 µM (active); in [5] it was 24.4 µM (active) and 26.6 µM (active); in assay [6] it was 48.7 µM (active) and 26.6 µM (active); in [7], 24.4 µM (active) and 29.8 µM (active); in [14], 54.6 µM (active). Besides, in [3], the Potency entry is “inactive”. Moreover, in [15], the compound was called inactive.
Consider `COc1c(Cl)c(Cl)c(Cl)c(Cl)c1Cl`, for which the Potency result in assay [1], in assay [11], in [12], in [2], in assay [3] and in assay [4] was “inactive” in each case. Moreover, the Potency entry in assay [5], in assay [6], in assay [16], in assay [7], in assay [8] and in [14] was “inactive” throughout. In addition, in assay [10], the Potency result is “inactive”. Also, the outcome in assay [13] was inactive.
As for `O=C1OC2(c3cc(Br)c(O)c(Br)c3Oc3c2cc(Br)c(O)c3Br)c2c(Cl)c(Cl)c(Cl)c(Cl)c21`, the Potency in assay [1] is 9.7 µM (active) and 5.88 µM (active). For the same compound, the Potency result in assay [12], in assay [2], in assay [3], in assay [6], in [17] and in assay [7] was “inactive” in each case. Further, the Potency entry in [8] and in assay [14] was “inactive” each time.
On to `O=C(/C=C/C=C/c1ccc2c(c1)OCO2)N1CCCCC1`, for which the Potency result in assay [1], in assay [2], in [3], in assay [4], in assay [6] and in assay [7] was “inactive” in each case. In addition, the Potency entry in assay [8] and in assay [14] was “inactive” throughout. In addition, the Potency was 43.7 µM (active) in assay [18]; “inactive and 54.9 µM (active)” in assay [16]. For the same compound, the compound was classed as inactive in assay [15], in assay [13], in [19] and in assay [9].
For the compound `C[C@]12CCC(=O)C=C1CC[C@@H]1[C@@H]2C(=O)C[C@@]2(C)[C@H]1CC[C@]2(O)C(=O)CO`, the Potency entry in assay [1], in assay [11], in assay [12], in [2], in assay [3] and in assay [4] was “inactive” in each case. Besides, the Potency result in assay [7], in assay [8] and in assay [10] was “inactive” throughout. In addition, the compound was classed as inactive in [15]. Further, the Potency in assay [6] was 49 µM (active) and inactive; in [14] it was 24.5 µM (active) and inactive.
